{"source": "PubChem BioAssay (Tox21)", "note": "Inconclusive results are not listed. Values without a mark were called inactive. Active and inactive are the calls of the source. Calls come from the whole dose curve; as a rule, active = well fitted cell-killing curve with a large enough effect in the repeat runs (not every such curve was filed as active); inconclusive = weak or mixed curves, or effect the other way; inactive = no such curve, though single readings can be large or run the other way. % is set by controls: 0 for no effect and ±100 for the full control effect."}
{"assay": "qHTS assay to identify small molecule antagonists of the estrogen related receptor signaling pathway with the pleiotropic PPARgamma coactivator (PGC) from Tox21 10K library - cell viability counter screen (AID 1224840); note: nearly all actives have a fitted effect of over 40% in size", "settings": "PGC/ERR reporter cells viability, CellTiter-Fluor, 17.5 h; series mostly up to 92.4 µM", "text": "National Center for Advancing Translational Sciences [NCATS]\nNIH Chemical Genomics Center [NCGC]\nU.S. Environmental Protection Agency [EPA]\nNational Institutes of Environmental Health Sciences [NIEHS]\nNational Toxicology Program [NTP]\nU.S. Food and Drug Administration [FDA]\nEstrogen related receptors (ERRs), the first orphan nuclear receptors discovered, play an important role in the control of cellular energy metabolism. ERRs are required for high-energy production in response to the environmental challenges. The pleiotropic PPARgamma coactivator (PGC) is a major partner of ERR and a key regulator in energy homeostasis. Together they have been implicated in the etiology of metabolic disorders such as Type 2 diabetes and metabolic syndrome. ERR-alpha was also identified as an adverse marker for breast cancer progression; ERR-alpha-positive tumors have a poor prognosis. To screen and to identify environmental compounds that perturb the ERR and PGC/ERR signaling pathways could provide valuable information for potential therapeutic or preventive measures in the treatment of metabolic disease. To differentiate true PGC/ERR antagonists or agonist from cytotoxic substances, the assay is multiplexed with cell viability assay.\nTox21 Assay Protocol Summary:\nThe PGC/ERR cells were dispensed at 2,000 cells/5 ul/well in 1536-well white plates using a Multidrop dispenser. After the assay plates were incubated at a 37 C/5% CO2 incubator for 6 hours, 23 nL of compounds dissolved in DMSO, positive and negative controls or DMSO only was transferred to the assay plate by a pin tool. The plates were incubated at 37 C for 17.5 hours. 1 ul/well of CellTiter-Fluor reagent was added into the assay plates using a Flying Reagent Dispenser. After 30-minute incubation at 37 C/5% CO2, the fluorescence intensity in the plates was measured using a ViewLux plate reader."}
{"smiles": "COc1cc(C)nc(-n2nc(C)cc2OC)n1", "outcome": "inactive"}
{"smiles": "NO", "outcome": "inactive"}
{"smiles": "Nc1ccn([C@@H]2O[C@H](CO)[C@@H](O)[C@@H]2O)c(=O)n1", "outcome": "inactive"}
{"smiles": "O=C(O)CNC(=O)c1ccc(CO)o1", "outcome": "inactive"}
{"smiles": "c1ccc(Cc2ccccc2)cc1", "outcome": "inactive"}
{"smiles": "CN1CCN(c2cc3c(nn2)Oc2ccccc2N3C)CC1", "viability change, negative = cytotoxic": "2.34% [at 19 µM]"}
{"smiles": "[O-][n+]1cccc(CO)c1", "outcome": "inactive"}
{"smiles": "CCCCOC(=O)CCC(C)=O", "outcome": "inactive"}
{"smiles": "CC1(C)OC[C@@H](COC(=O)CCc2ccc(OC[C@@H](O)CNCCNC(=O)N3CCOCC3)cc2)O1", "outcome": "inactive"}
{"smiles": "Nc1ccn([C@@H]2O[C@H](CO)[C@@H](O)C2O)c(=O)n1", "note": "(stereo not given in full)", "outcome": "inactive"}
{"smiles": "CN(C)C(=O)Oc1ccc[n+](C)c1", "outcome": "inactive"}
{"smiles": "C[C@@H]1CCC[C@H](C)N1", "outcome": "inactive"}
{"smiles": "CC(C)(N)C#N", "outcome": "inactive"}
{"smiles": "O=[N+]([O-])c1cncn1CCN1CCOCC1", "outcome": "inactive"}
{"smiles": "Clc1cc(Cl)c(Cl)nc1Cl", "outcome": "inactive"}
{"smiles": "CCCCCC(=O)OCCc1ccccc1", "outcome": "inactive"}
{"smiles": "CC(C)C(=O)OC(=O)C(C)C", "outcome": "inactive"}
{"smiles": "Clc1cc(Cl)cc(Cl)c1", "outcome": "inactive"}
{"smiles": "CCOC(=O)CCC(=O)OCC", "outcome": "inactive"}
{"smiles": "CCCCN1C=CN(C)C1", "viability change, negative = cytotoxic": "1.46% [at 19 µM]"}
{"smiles": "OCCc1ccccn1", "outcome": "inactive"}
{"smiles": "CCCCN(CCC(=O)OCC)C(C)=O", "outcome": "inactive"}
{"smiles": "CN1[C@@H]2CC[C@H]1CC(OC(=O)C(O)c1ccccc1)C2", "note": "(stereo not given in full)", "outcome": "inactive"}
{"smiles": "CCCCOCCOC(=O)CCCCCCCCC(=O)OCCOCCCC", "outcome": "inactive"}
{"smiles": "O=C(c1ccccc1)C1(O)CCCCC1", "outcome": "inactive"}
{"smiles": "CCOC(=O)COc1cc(-n2ncc(C(F)(F)F)c(C)c2=O)c(F)cc1Cl", "outcome": "inactive"}
{"smiles": "COC(=O)C1=C(C)NC(C)=C(C(=O)OC(C)C)C1c1cccc2nonc12", "note": "(stereo not given)", "outcome": "inactive"}
{"smiles": "CC1=CCC(O)(C(C)C)CC1", "note": "(stereo not given)", "outcome": "inactive"}
{"smiles": "CC(CC=O)CC(C)(C)C", "note": "(stereo not given)", "outcome": "inactive"}
{"smiles": "C=C(C)C(=O)OCCOCCOCCOCCOC(=O)C(=C)C", "outcome": "inactive"}
{"smiles": "COC(=O)Nc1ccc(Cl)c(Cl)c1", "outcome": "inactive"}
{"smiles": "Cc1c(N)c(=O)n(-c2ccccc2)n1C", "outcome": "inactive"}
{"smiles": "C=C(C)C(=O)OCC1CCCO1", "note": "(stereo not given)", "outcome": "inactive"}
{"smiles": "Nc1ccn([C@@H]2O[C@H](CO)[C@@H](O)C2(F)F)c(=O)n1", "outcome": "inactive"}
{"smiles": "CC(=O)N1C[C@H](O)C[C@H]1C(=O)O", "outcome": "inactive"}
{"smiles": "Cc1onc(-c2c(Cl)cccc2Cl)c1C(=O)Cl", "outcome": "inactive"}
{"smiles": "CN1CCC(=C2c3ccccc3CCc3cccnc32)CC1", "outcome": "inactive"}
{"smiles": "CC1(C)[C@@H]2CC[C@@]1(C)[C@H](O)C2", "outcome": "inactive"}
{"smiles": "CC1=CC(=O)[C@H]2C[C@@H]1C2(C)C", "outcome": "inactive"}
{"smiles": "CC1OC1C1CCC2(C)OC2C1", "note": "(stereo not given)", "outcome": "inactive"}
